Bioassay records from PubChem BioAssay.
Pf growth 48h: inhibits P. falciparum growth in the first generation, 48 h. AID 504832. Potency, µM (series often up to 28.7 µM), without a hit: top-dose activity change, negative = inhibition, usual class: inhibitors. 310,000 compounds, 5.9% hits. P. falciparum luciferase growth in erythrocytes, 48 h; note: potency is the fitted concentration of half-maximal effect
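Firefly luciferase activity from engineered P. falciparum reports growth; inhibitors lower the luminescent signal. Cultures contained 2% hematocrit erythrocytes at 0.1% final parasitemia.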
Pf growth 96h: P. falciparum growth inhibition at 96 hours. P. falciparum luciferase reporter growth, 96 h. Potency, µM (top dose mostly 28.7 µM), for the others: at the top dose activity change, negative = inhibition, most hits filed as inhibitors. 320,000 compounds, 6.9% hits. AID 504834; note: potency is the fitted concentration of half-maximal effect
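Luminescence readout: decreased luciferase signal marks inhibited growth of reporter-expressing P. falciparum in infected red cells (2% hematocrit, 0.05% parasitemia final), exposed to compound two generations (96 h, 37 C, 5% CO2).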
HCMV inh: blocks human cytomegalovirus replication; 410,000 compounds, 4.5% hits; AID 1259415; activity change, negative = inhibition, % at 57.5 µM; HFF cells, HCMV-luciferase reporter, 72 h; stronger effect = lower value; in the data active = activity change below about -60%; inconclusive = no clear call, values can overlap the other calls; inactive = above about -39%
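Luciferase read-out from HCMV-luciferase-infected HFFs (MOI 1 PFU/cell) 72 h post infection at 37C; compounds added after 16 h cell attachment; activity normalized between buffer-only basal and Salinomycin (10uM) inhibitor controls.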
HCV inh: HCV inhibition; Huh7.5.1 HCVcc-Cre infection, luciferase reporter, 44 h; 340,000 compounds, 3.4% hits; Potency, µM (doses to about 41.8 µM), for the others: top-dose activity change, negative = inhibition, hits mostly inhibitors; AID 651820; note: potency is the fitted concentration of half-maximal effect
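1,000 cells/well; 4 h culture; + compound; + HCVcc-Cre (~0.5 moi); 44 h; luciferase substrate, RT 15 min; read 15 sec.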
Numbers without * were called inactive; ? = inconclusive; / = not tested or not shown. Shown are actives, neighbours in structure and some others; about 13% of the full set was active somewhere. Unless noted, calls come from the whole dose curve; as a rule, active = well fitted inhibition curve with a large enough effect; inconclusive = small, poorly fitted or top-dose-only effect, or another doubt; inactive = no such curve, though single readings can be large or run the other way. % is set by controls: 0 for no effect and ±100 for the full control effect.

SMILES	Pf growth 48h	Pf growth 96h	HCMV inh	HCV inh
CCN1CCCC1CNC(=O)C(=O)NC(C)c1ccccc1 (centres undefined)	14.4%	11.7µM*	?	1.6%
CCn1c(COc2ccc(Cl)cc2)nnc1SCC(=O)Nc1ccc2c(c1)OCO2	10.2%	10.4µM*	26.9	-4.3%
CC(C)c1ccc(NC(=O)C2CCCN(S(=O)(=O)c3ccc4[nH]c(=O)ccc4c3)C2)cc1 (centres undefined)	/	/	-91.8*	/
CC(C)c1ccc(NC(=O)N2CCN(c3ccc(Cl)c(Cl)c3)CC2)cc1	/	/	-79.3*	/
Oc1cc(O)c(CN2CCOCC2)cc1CN1CCOCC1	/	/	-3.3	5.3%
CCCc1nn2c(=O)cc(COC(=O)CNC(=O)COc3ccc(C)cc3)nc2s1	/	/	7.6	/
CCCCc1ncc(/C=C(\Cc2cccs2)C(=O)O)n1Cc1ccc(C(=O)O)cc1	-7.3%	-8.2%	/	/
O=C(/C=C/c1ccc(Cl)cc1)N1CCC(c2nc3ccccc3o2)CC1	/	/	-28.3	/
Cc1ccc(C(=O)c2c3ccc([N+](=O)[O-])cc3[n+]([O-])n2CCCC(N)=O)cc1	?	?	-18.5	10µM*
CCOc1ccccc1C(=O)N[C@H](C(=O)OCc1cc([N+](=O)[O-])cc2c1OCOC2)C(C)C	13.1µM*	?	-4.1	20µM*
CC1CCN(CC(O)Cn2c3ccccc3c3ccccc32)CC1 (centres undefined)	?	?	-0.8	?
CCOC(=O)N1CCN(C(=O)c2cc3c(s2)-c2ccccc2OC3)CC1	0.3%	8.28µM*	-16.0	9.4%
COc1cccc(-c2sc3ccc(OC)cc3c2-c2ccc(C(N)=O)cc2)c1	?	?	7.3	2.51µM*
CC(C(=O)N1CCCC1)N(c1ccc(Cl)cc1)S(C)(=O)=O (centres undefined)	/	/	-15.0	/
CCOC(=O)c1cccc(NC(=O)c2cc3cc4ccc(C)cc4nc3o2)c1	/	/	27.1	/
O=C(CCN1CCOCC1)Nc1c(-c2ccccc2)c2cc(Br)ccc2[nH]c1=O	?	?	23.1	4.6%
COc1ccc(C)c2sc(N(CCCN(C)C)C(=O)c3ccc4c(c3)OCCO4)nc12	9.28µM*	8.28µM*	-10.8	?
Cc1onc(C(=O)N2CCN(C(c3ccccc3)c3ccccc3)CC2)c1[N+](=O)[O-]	?	?	-103.2*	?
CC(C)N(CCNC(=O)COc1ccc2oc3c(c2c1)CCCC3)C(C)C	-8.3%	-13.5%	-20.2	12.6µM*
N#C/C(C(N)=O)=c1/ccc2c(c1)N1C3=C(CCCC3)CC3CCCCC31N=2 (centres undefined)	?	8.7%	-68.3*	1.1%
Cc1ccccc1NCc1ccc(O)c2ncccc12	?	-12.6%	-97.5*	?
O=C(CCCCn1c(=O)c2ccccc2n(Cc2cccc(F)c2)c1=O)NCc1ccc2c(c1)OCO2	/	/	7.6	/
C#CCN(C[C@@H]1[C@@H](OC(=O)NC2CCCC2)[C@@H](OC(=O)NC2CCCC2)Cn2c(=O)ccc(=O)n21)S(=O)(=O)c1ccc(C)cc1	/	/	-101.4*	/
CCOC(=O)[C@]12CCCC=C1N(CCc1ccc(OC)c(OC)c1)C(=O)[C@H](CC(=O)NCCc1ccccc1OC)C2	/	/	9.7	/
O=C(CSc1nc2ccccc2c(=O)n1-c1ccccc1)N1CCc2ccccc2C1	?	2.62µM*	-94.1*	12.6µM*
SMILES	Pf growth 48h	Pf growth 96h	HCMV inh	HCV inh
CC(=NNC(=O)c1ccncc1)c1ccc(O)cc1O	/	/	-36.7	11.2µM*
COc1cccc(NC(=O)CCCOc2cc(=O)n(C)c3ccccc23)c1	-10.6%	30.0%	252.9	2.8%
Cc1nc2sc(C)c(C)n2c(=O)c1S(=O)(=O)N1CCN(c2ccccc2F)CC1	/	/	-8.3	/
CCOC(=O)c1c(C)nc2sc3c(c2c1-c1ccc(OC)cc1)NC(c1ccc(OC)cc1)NC3=O (centres undefined)	?	2.62µM*	-10.4	-2.3%
COc1ccc(S(=O)(=O)N(CC(=O)NCc2ccccn2)c2ccc(Cl)cc2)cc1	10.4µM*	31.9%	-10.8	15.0%
O=C(CSc1ccccc1Cl)c1ccco1	52.2%	37.0%	1.9	-6.8%
CCn1c(COc2ccccc2C)nnc1SCC(=O)CC(=O)Nc1ccccc1	10.4µM*	25.7%	28.0	-20.7%
